Where a name gives a salt, the structure may show the parent alone. ± gives the standard deviation of the averaged measurements.

What all share (experiment): growth (OD600 after 10 h); higher = more growth (less inhibition)
The subject of experiment [1] is E. coli TESEC Alr+ wild-type control. Conditions: compound 0.1 mM; raw OD600 reference: median of DMSO wells 0.241, cell-free background 0.041. The method, then: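 TESEC Mtb Alr E. coli, or the Alr+ wild-type control, in 384-well plates with Prestwick library compounds at 0.1 mM and 1% DMSO, across arabinose induction levels of 1E3 to 1E7 nM. Growth is read as OD600 after 10 h at 37 °C in triplicate biological replicates.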

For experiment [2], the system named is E. coli TESEC Mtb Asd. The conditions noted are these: compound 0.1 mM. The protocol: (§1)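 TESEC E. coli strains in which the native enzyme is deleted and replaced by arabinose-inducible Mtb Asd, DapB, CysH or TrpD, each grown in its selective medium. Strains were screened against the Prestwick library at 0.1 mM and 1% DMSO in 384-well format at low and high arabinose induction. Growth is read as OD600 after 10 h in triplicate.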

Experiment [3] relates to E. coli TESEC Mtb DapB. Conditions: compound 0.1 mM. The method, then:
as §1

For experiment [4], the system named is E. coli TESEC Mtb Alr. The conditions noted are these: compound 0.1 mM. The protocol: (§2)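 TESEC Mtb Alr E. coli (ΔaraC ΔtolC ΔentC Δalr ΔdadX, arabinose-inducible Mtb Alr) or the Alr+ wild-type control strain, grown in defined M9-fructose medium without D-alanine in 96-well plates with Prestwick library compounds at 0.1 mM and 1% DMSO. Low Alr induction is 0.1 µM arabinose and high induction is 10 mM arabinose.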

The subject of experiment [5] is E. coli TESEC Alr+ wild-type control. Conditions: compound 0.1 mM; raw OD600 reference: median of DMSO wells 0.49, cell-free background 0.052. The method, then:
as §2

Setting [6] is: arabinose induction (level): High, raw OD600 reference: median of DMSO wells 0.331, cell-free background 0.041.
Where [7] appears, read: arabinose induction (level): Low, raw OD600 reference: median of DMSO wells 0.417, cell-free background 0.041.
The mark [8] stands for this setting: arabinose induction (level): High, raw OD600 reference: median of DMSO wells […], cell-free background 0.041.
Setting [9] is: arabinose induction (level): Low, raw OD600 reference: median of DMSO wells 0.227, cell-free background 0.041.
Where [10] appears, read: arabinose 100 nM, raw OD600 reference: median of DMSO wells 0.413, cell-free background 0.052.
Setting [11] is: arabinose 10000000 nM, raw OD600 reference: median of DMSO wells […], cell-free background 0.052.

Consider `O=C(CCCCCCC(=O)Nc1ccccc1)NO` [Vorinostat], for which the growth in experiment [1] worked out at 0.253 ± 0.0073; in experiment [2] (setting [6]), 0.195 ± 0.028; in experiment [2] (setting [7]), 0.335 ± 0.061; in experiment [3] (setting [8]), 0.174 ± 0.0062; in experiment [3] (setting [9]), 0.204 ± 0.0056; in experiment [4] (setting [10]) it was 0.415 ± 0.01. Moreover, the growth in experiment [4] (setting [11]) was determined as 0.3 ± 0.021.

With `CCC(=O)[C@@]1(C)[C@H](C)C[C@H]2[C@@H]3CCC4=CC(=O)C=C[C@]4(C)[C@H]3[C@@H](O)C[C@@]21C` [Rimexolone], the growth in experiment [1] was found to be 0.216 ± 0.0076; in experiment [2] (setting [6]), 0.203 ± 0.03; in experiment [2] (setting [7]) it was 0.41 ± 0.047; in experiment [5] it was 0.459 ± 0.021; in experiment [4] (setting [10]), 0.414 ± 0.019; in experiment [4] (setting [11]), 0.365 ± 0.038.

`Cc1cccn2c(=O)c(-c3nnn[nH]3)cnc12` [Pemirolast potassium]: the growth in experiment [1] turned out to be 0.218 ± 0.011; in experiment [2] (setting [6]), 0.284 ± 0.1; in experiment [2] (setting [7]), 0.371 ± 0.089; in experiment [3] (setting [8]) it was 0.212 ± 0.028; in experiment [3] (setting [9]), 0.223 ± 0.014; in experiment [4] (setting [10]), 0.421 ± 0.012. Further, the growth in experiment [4] (setting [11]) came out at 0.311 ± 0.014.

`COc1ccccc1N1CCN(CCCCNC(=O)c2ccc3ccccc3c2)CC1`: the growth in experiment [1] was 0.149 ± 0.0027; in experiment [2] (setting [6]), 0.156 ± 0.0093; in experiment [2] (setting [7]), 0.265 ± 0.013; in experiment [5], 0.374 ± 0.0092; in experiment [4] (setting [10]), 0.398 ± 0.0097; in experiment [4] (setting [11]), 0.181 ± 0.024.

On to `CCCN(CCC)C(=O)C(CCC(=O)O)NC(=O)c1ccccc1` (configuration not stated) [Proglumide], for which the growth in experiment [1] amounted to 0.255 ± 0.0056; in experiment [2] (setting [6]), 0.318 ± 0.075; in experiment [2] (setting [7]) it was 0.368 ± 0.053; in experiment [3] (setting [8]), 0.205 ± 0.018; in experiment [3] (setting [9]), 0.246 ± 0.019; in experiment [4] (setting [10]) it was 0.415 ± 0.021. The compound also yielded a growth in experiment [4] (setting [11]) of 0.376 ± 0.033.

As to `COc1cc2nc(N(C)CCCNC(=O)C3CCCO3)nc(N)c2cc1OC` (configuration not stated) [Alfuzosin hydrochloride], the growth worked out at 0.215 ± 0.0062 in experiment [1]; 0.24 ± 0.029 in experiment [2] (setting [6]); 0.361 ± 0.029 in experiment [2] (setting [7]); 0.462 ± 0.029 in experiment [5]; 0.4 ± 0.013 in experiment [4] (setting [10]); 0.318 ± 0.013 in experiment [4] (setting [11]).

In the case of `CCN(Cc1ccncc1)C(=O)C(CO)c1ccccc1` (configuration not stated) [Tropicamide], the growth in experiment [1] was 0.24 ± 0.0069; in experiment [2] (setting [6]), 0.289 ± 0.021; in experiment [2] (setting [7]) it was 0.416 ± 0.022; in experiment [5], 0.527 ± 0.08; in experiment [4] (setting [10]), 0.413 ± 0.013; in experiment [4] (setting [11]), 0.33 ± 0.0058.

On to `NS(=O)(=O)c1cc2c(cc1Cl)N=C(CSCc1ccccc1)NS2(=O)=O` [Benzthiazide], for which the growth is 0.241 ± 0.008 in experiment [1]; 0.286 ± 0.026 in experiment [2] (setting [6]); 0.487 ± 0.025 in experiment [2] (setting [7]); 0.194 ± 0.016 in experiment [3] (setting [8]); 0.21 ± 0.012 in experiment [3] (setting [9]); 0.405 ± 0.0095 in experiment [4] (setting [10]). Also, the growth in experiment [4] (setting [11]) worked out at 0.3136 ± 0.0011.

As to `O=c1[nH]c(=O)n([C@H]2C[C@H](O)[C@@H](CO)O2)cc1I` [Idoxuridine], the growth in experiment [1] stood at 0.2463 ± 0.002; in experiment [2] (setting [6]), 0.257 ± 0.057; in experiment [2] (setting [7]) it was 0.276 ± 0.032; in experiment [5], 0.483 ± 0.064; in experiment [4] (setting [10]), 0.369 ± 0.032; in experiment [4] (setting [11]), 0.376 ± 0.021.

With `Clc1ccccc1C(c1ccccc1)(c1ccccc1)n1ccnc1` [Clotrimazole], the growth was 0.03967 ± 0.00012 in experiment [1]; 0.0468 ± 0.00044 in experiment [2] (setting [6]); 0.0472 ± 0.0021 in experiment [2] (setting [7]); 0.0469 ± 0.0008 in experiment [3] (setting [8]); 0.0488 ± 0.0015 in experiment [3] (setting [9]); 0.07627 ± 0.0006 in experiment [4] (setting [10]). Moreover, the growth in experiment [4] (setting [11]) was 0.0569 ± 0.00059.

Consider `C[C@]1(Cn2ccnn2)[C@H](C(=O)O)N2C(=O)C[C@H]2S1(=O)=O` [Tazobactam], for which the growth in experiment [1] turned out to be 0.249 ± 0.011; in experiment [2] (setting [6]), 0.405 ± 0.031; in experiment [2] (setting [7]), 0.424 ± 0.022; in experiment [3] (setting [8]) it was 0.195 ± 0.004; in experiment [3] (setting [9]) it was 0.19 ± 0.017; in experiment [4] (setting [10]) it was 0.245 ± 0.17. Besides, the growth in experiment [4] (setting [11]) was 0.0826 ± 0.0045.

These data come from the supplement of paper PMC9262897, “Low-cost anti-mycobacterial drug discovery using engineered E. coli” (Nature Communications, 2022).
